# Reference: PubChem BioAssay
# Assay: resazurin metabolic signal in HepG2 cells – cell-based, resazurin fluorescence, 24 h, PK04 Diversity Set, profiling panel (AID 1172); further: test concentration not given here
# Details: HepG2 viability, higher = more signal
row,SMILES,z-score
1,COCCOC(=O)N1C(=O)[C@@]2(c3cc(C#CC4=CCCCC4)ccc31)[C@H](C(=O)NC[C@H](O)c1ccccc1)[C@H]1C(=O)O[C@H](c3ccccc3)[C@H](c3ccccc3)N1[C@@H]2c1ccc(OCCO)cc1,0.604
2,CCC#CCN(Cc1ccccc1Br)[C@H](/C=C/c1ccccc1)[C@@H](O)Cc1ccccc1,1.53
3,C=C(CCCC)/C(=C/C[C@@H](OC(=O)c1ccncc1)c1cccc(OCCO)c1)c1cc(C(=O)OC)ccc1OC,1.02
4,NC(=O)NCC#Cc1ccc2c(c1)[C@]1(C(=O)N2)[C@H](c2ccccc2OCCO)N2[C@H](c3ccccc3)[C@H](c3ccccc3)OC(=O)[C@H]2[C@@H]1C(=O)N1CCN(c2ncccn2)CC1,-0.381
5,O=C1OCC=C[C@H]2OC34C=CCN(Cc5ccccc5)C(=O)[C@H]3N(CCO)C(=O)[C@@H]4[C@@H]12 (some centres not stated),1.21
6,Cc1ccc(S[C@]2(C(=O)NC(C)C)CC(=O)N(Cc3cc(C(F)(F)F)cc(C(F)(F)F)c3)[C@@H]2c2ccc(CO)cc2I)cc1,0.53
7,COc1ccc(C(=O)Nc2ccc(CN3C(=O)[C@]4(O[C@H](CCn5cc(CCO)nn5)[C@@H]([Si](C)(C)c5ccc(OC)cc5)[C@@H]4C)c4ccccc43)cc2)cc1,-2.97
8,COC(=O)[C@@]1(Cc2ccccc2)[C@H]2c3cc(C(=O)N4CCCC4)n(CCN4CNCC4=O)c3C[C@H]2CN1C(=O)c1ccccc1,0.276
9,CCCNC(=O)[C@@H]1c2ccccc2C(=O)N(C2CCCCC2)[C@H]1c1ccc(CO)cc1,0.358
10,CC(C)C[C@@H]1NC(=O)[C@H]2C[C@@H](C(=O)NCCCCCC[N+](C)(C)C)[C@@H](c3ccc(O)cc3)N2C1=O,1.27
11,O=C(NCc1ccccc1)[C@@]1(Cc2ccccc2)COC(c2ccc(OCCCO)cc2)=N1,-2.41
12,C=CCN1C(=O)[C@@]2(Cc3ccccc3)N=C(c3ccc(OCCCO)cc3)O[C@H]2c2ccccc21,-0.406
13,COCCCNC(=O)[C@@H]1c2ccccc2C(=O)N(CC23CC4CC(CC(C4)C2)C3)[C@H]1c1ccc(CO)cc1,0.172
14,[N-]=[N+]=NCc1ccccc1[C@H]1OC(c2ccc(OCCCO)cc2)=N[C@@]1(Cc1ccccc1N=[N+]=[N-])C(=O)NCc1ccccc1,-0.494
15,O=C1C2C=CC(C(O)c3ccccc3)N(n3cnnc3)C2C(=O)N1Cc1ccccc1 (configuration not stated),-0.362
16,CCCC[C@@H]1C[C@H]1[C@@H](NC(=O)c1ccccc1)c1ccccc1C(F)(F)F,0.826
17,COc1ccc(CCN2C(=O)[C@@]3(c4ccc([N+](=O)[O-])cc4)CC(=O)N(CC45CC6CC(CC(C6)C4)C5)[C@@H]3c3ccc(CO)cc32)cc1,0.214
18,O=C1O[C@@H](c2ccccc2)[C@@H](c2ccccc2)N2[C@@H](c3ccc(OCCO)cc3)[C@]3(C(=O)Nc4ccc(C#CCCO)cc43)[C@@H](C(=O)N3CCN(c4ncccn4)CC3)[C@H]12,1.26
19,Cc1ccc(S[C@]2(C(=O)NC(C)C)CC(=O)N(C3Cc4ccccc4C3)[C@@H]2c2ccc(CO)cc2)cc1,0.0858
20,O=C1O[C@H](c2ccccc2)[C@H](c2ccccc2)N2[C@H]1[C@@H](C(=O)Nc1nc3ccccc3s1)[C@]1(C(=O)Nc3ccc(C#CC4=CCCCC4)cc31)[C@H]2c1ccccc1OCCO,0.111
21,C=CC[C@]1(C(=O)O)N=C(c2ccc(OCCCO)cc2)O[C@H]1c1ccccc1N=[N+]=[N-],0.912
22,CCOC(=O)C1=C[C@@H](c2ccccc2)N(S(=O)(=O)c2ccc(C)cc2)[C@H]1c1ccc(F)cc1,-0.296
23,C=CCC(OC(C)=O)[C@@H]1[C@@H](N(Cc2cccc3ccccc23)C(=O)c2ccc(C)cc2)c2cc(OCCCO)ccc2N1C(=O)c1ccc(-c2ccccc2)cc1 (some centres not stated),0.335
24,COc1ccc(-c2cc3c(c(-c4ccccc4)n2)[Si](C(C)C)(C(C)C)O[C@H]3c2ccccc2)cn1,0.158
25,Cc1ccc(S[C@]2(C(=O)O)CC(=O)N(Cc3cc(C(F)(F)F)cc(C(F)(F)F)c3)[C@@H]2c2ccc(CO)cc2I)cc1,-0.101
26,O=C1O[C@H](c2ccccc2)[C@H](c2ccccc2)N2[C@H]1[C@@H](C(=O)Nc1nc3ccccc3s1)[C@]1(C(=O)Nc3ccc(C#CC4(O)CCCCCC4)cc31)[C@H]2c1ccc(O)cc1,-0.629
27,O=C1C2C=CC(C(O)C#Cc3ccccc3)N(Nc3ccccc3)C2C(=O)N1c1ccccc1 (configuration not stated),0.198
